Compound activity: PubChem BioAssay, National Center for Advancing Translational Sciences (NCATS)
Rows were chosen to be rich in hits. Some 12% of all compounds tested hit in one or more screens of this group.
JMJD2A Tudor inh: JMJD2A Tudor domain (human) inhibition; O75164; AlphaScreen JMJD2A-Tudor / H3K4me3 peptide binding; Potency, µM (doses to about 114 µM), for inactives: top-dose activity change, negative = inhibition, most hits filed as inhibitors; 4.4% of 390,000 active; further: on the % scale 0 is the no-effect control and ±100 the full control effect; nearly all actives have a fitted effect of over 50% in size
G9a inh: G9a (human) methyltransferase inhibition; Q96KQ7; G9a H3K9 monomethylation, AlphaScreen, 2 h; Potency, µM (highest dose often 102 µM), without a hit: at the top dose activity, negative = inhibition, usual class: inhibitors; 8.8% of 350,000 active; AID 504332; further: on the % scale 0 is the no-effect control and ±100 the full control effect; nearly all actives have a fitted effect of over 75% in size
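Methyltransferase reactions run at room temperature for 2 h (20 nM enzyme, 500 nM biotin-H3K9 peptide, 20 uM SAM) after a 15 min compound preincubation; product detected by AlphaScreen beads and anti-H3K9me1 antibody.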
L3MBTL1 inh: inhibitors of human L3MBTL1; AID 485360; 0.66% of 230,000 active; Q9Y468; Potency, µM (highest dose often 57.1 µM), without a hit: at the top dose activity, negative = inhibition, hits mostly inhibitors; AlphaScreen L3MBTL1–H3K9me1 peptide binding; further: on the % scale 0 is the no-effect control and ±100 the full control effect; nearly all actives have a fitted effect of over 60% in size
Target sequence (Q9Y468 whole entry, looked up): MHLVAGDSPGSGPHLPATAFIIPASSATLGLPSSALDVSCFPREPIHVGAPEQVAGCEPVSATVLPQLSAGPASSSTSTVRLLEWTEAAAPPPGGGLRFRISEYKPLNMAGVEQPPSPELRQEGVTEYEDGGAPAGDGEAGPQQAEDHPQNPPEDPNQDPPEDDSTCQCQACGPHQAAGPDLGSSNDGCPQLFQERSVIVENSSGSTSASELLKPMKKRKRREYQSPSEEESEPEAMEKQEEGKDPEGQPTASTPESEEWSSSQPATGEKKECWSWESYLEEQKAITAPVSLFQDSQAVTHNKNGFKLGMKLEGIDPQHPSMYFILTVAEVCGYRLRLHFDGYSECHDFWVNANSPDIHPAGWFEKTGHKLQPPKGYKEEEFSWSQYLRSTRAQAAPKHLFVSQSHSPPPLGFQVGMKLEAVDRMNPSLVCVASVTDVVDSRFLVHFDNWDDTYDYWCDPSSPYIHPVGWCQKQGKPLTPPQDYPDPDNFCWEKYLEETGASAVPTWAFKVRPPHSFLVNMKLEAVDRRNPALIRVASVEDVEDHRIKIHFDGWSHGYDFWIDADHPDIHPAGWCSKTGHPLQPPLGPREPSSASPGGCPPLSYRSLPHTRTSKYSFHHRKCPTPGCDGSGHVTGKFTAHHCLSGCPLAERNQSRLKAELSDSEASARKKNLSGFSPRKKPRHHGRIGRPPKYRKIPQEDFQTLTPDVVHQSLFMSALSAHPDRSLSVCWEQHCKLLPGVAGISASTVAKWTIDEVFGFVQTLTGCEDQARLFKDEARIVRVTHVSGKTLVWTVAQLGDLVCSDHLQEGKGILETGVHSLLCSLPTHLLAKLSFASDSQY
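AlphaScreen proximity signal between nickel-chelate acceptor and streptavidin donor beads (final 10 ug/mL) reports binding of 50 nM L3MBTL1 to 75 nM biotin-H3 K9me1 peptide; complex incubated with compounds 30 min at room temperature; cefsulodin titration as control.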
BAZ2B block: inhibitors of human BAZ2B bromodomain; Q9UIF8; AlphaScreen BAZ2B-H3K14Ac peptide displacement; Potency, µM (highest dose often 114 µM), inactives show at the top dose activity change, negative = inhibition, actives largely listed as inhibitors; 4.4% of 360,000 active; AID 504333; further: on the % scale 0 is the no-effect control and ±100 the full control effect; nearly all actives have a fitted effect of over 60% in size
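AlphaScreen luminescence quantifies BAZ2B engagement of H3K14Ac peptide; the protein and biotinylated peptide are both at 50 nM final, buffer PBS pH 7.4 with 0.01% Tween-20, all steps at room temperature.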
Sfp PPTase inh: inhibitors of Bacillus subtilis Sfp phosphopantetheinyl transferase; Potency, µM, for inactives: largest response in the series, negative = inhibition, most hits filed as inhibitors; AID 1490; 3.5% of 310,000 active; Biochemical Sfp PPTase activity, qHTS;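 further: the enzyme is Sfp with the accession as filed and its product quenches rhodamine fluorescence; 0% = enzyme reaction without inhibitor and -100% = no enzyme wells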
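Fluorescence-quenching assay: 15 nM Sfp-PPTase preincubated 15 min at room temperature with compound, then 5 uM rhodamine-CoA and 12.5 uM BHQ-2-labelled YbbR peptide added. Fluorescence (ex 525/em 598 nm) read at start and after 30 min; difference gives rate.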
HP1b chromo inh: inhibitors of HP1-beta chromodomain binding to methylated histone tails; Potency, µM (highest dose often 114 µM), inactives show top-dose activity change, negative = inhibition, usual class: inhibitors; AlphaScreen HP1-beta / biotin-H3K9me3 peptide binding; 0.56% of 390,000 active; P83916; AID 540317; further: nearly all actives have a fitted effect of over 70% in size
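Compound inhibition of the preformed complex between 50 nM HP1-beta and 50 nM biotinylated H3K9me3 peptide was read by AlphaScreen. Buffer was PBS pH 7.4 with 0.01% Tween-20. Incubations ran 30 min at room temperature, with 10 ug/mL donor/acceptor beads.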
An asterisk follows results filed as active; u = inconclusive; x = no result shown; ! = not active in a repeat; [ ] = dose if it differs, or a comment. The call rests on the fitted dose curve; in most records, active means well fitted curve in the direction sought with a large enough effect; inconclusive means small, poorly fitted or top-dose-only effect, or another doubt; inactive means no such curve, though single readings can be large; an effect the other way counts as inactive or inconclusive. Potency means the concentration at half of the fitted maximal effect.

SMILES	JMJD2A Tudor inh	G9a inh	L3MBTL1 inh	BAZ2B block	Sfp PPTase inh	HP1b chromo inh
Nc1nc(NCc2ccco2)nc(NC2CCCCC2)c1[N+](=O)[O-]	-3%	0%	-3%	2%	19%	0%
COc1cc(C(=O)OC2CC[C@]3(C)C4CCC5[C@]6(O)CC(O)[C@]7(O)C(CN8CC(C)CCC8[C@]7(C)O)[C@]6(O)C[C@@]53O[C@]24O)cc(OC)c1OC (stereo not given in full)	x	x	x	x	2%	x
O=C(NCc1n[nH]c(=S)n1-c1ccccc1)c1ccc(S(=O)(=O)N2CCCCC2)cc1	u	8.9µM*	x	9%	-11%	22%
C/C(=C\C(=O)c1ccc(C)cc1)Nc1cccc(O)c1	u	50µM*	0%	50µM*	-1%	-21%
CC1CCc2c(sc(NC(=O)C3c4ccccc4Oc4ccccc43)c2C(=O)OC(C)C)C1 (stereo not given)	-14%	7%[59 µM]	x	-1%	x	14%
CN(CC1CCCO1)S(=O)(=O)c1ccc(C(=O)Nc2ccccc2F)cc1 (stereo not given)	-2%	x	x	x	x	39%
O=C(CC(=O)c1ccccc1)c1ccccc1	161%	-4%[2.33 µM]	x	x	-30%	285%
NC(=O)Cc1nc(-c2ccc(F)cc2)cs1	-11%	22µM*	9%	-7%	6%	-6%
CCCCC[C@H](CC(=O)NO)C(=O)N[C@H](C(=O)N1CCC[C@H]1CO)C(C)C	x	9.5µM*!	x	x	x	x
CC(C)(C)C(C(=O)Oc1ccccc1)c1ccccc1 (stereo not given)	46%	-3%[0.501 µM]	63%	106%	x	78%
Cc1cccc(NC(=O)CSC2=NN3CCCC(=O)N=C3S2)c1C	u	4%	2%	50µM*	4%	2%
COCc1ccc(C(=O)Nc2ccccc2C(=O)NCc2cccnc2)cc1	-8%	19%	x	-16%	13%	5%
COc1ccc(C(C(=O)NCc2ccccc2)N(C(=O)Cn2nnc3ccccc32)c2ccc(OC)cc2)cc1 (stereo not given)	1%	0%[59 µM]	x	0%	x	41%
Cc1ccc(NC(=O)c2ccc(OC(=O)COc3cccc(Cl)c3)cc2)cc1	-8%	8%	-6%	2%	29%	7%
C[C@H]1CNC(=O)C(=O)N1C[C@H](Cc1ccc(O)cc1)NC(=O)CC12CC3CC(CC(C3)C1)C2	-14%	71µM*	u	-2%	3%	30%
CC/C(=N/O)c1cnnc(SC)n1	-5%	19%[59 µM]	3%	3%	1%	11%
CCCN(CCC)CCN1C(=O)C2C(C(=O)Nc3cccc(SC)c3)C3C=CC2(O3)C1C(=O)NC1CCCCC1 (stereo not given)	-8%	u	x	-20%	1%	30%
CN1CCN(S(=O)(=O)c2ccc(N3CCc4ccccc4C3)nc2)CC1	8.9µM*	-31%	-18%	-38%	11%	-16%
CC[C@H]1OC(=O)[C@H](C)[C@@H](O[C@H]2C[C@@](C)(OC)[C@@H](O)[C@H](C)O2)C(C)[C@@H](O[C@@H]2O[C@H](C)C[C@H](N(C)C)[C@@H]2O)[C@](C)(OC)C[C@@H](C)C(=O)[C@H](C)[C@@H](O)[C@]1(C)O (stereo not given in full)	x	-2%[2.33 µM]	x	x	-10%	x
Cc1ccc(-n2ncc(C(=O)NCCc3ccsc3)c2C2CCN(C(=O)OC(C)(C)C)CC2)cc1C	-29%	-33%[59 µM]	x	3%[57.1 µM]	x	4%
CC1=CC(=O)C(C(C)C)=C/C1=N/OS(=O)(=O)c1ccccc1	45µM*	x	-29%	14µM*	-27%	u
CN1CCN(C(=S)Nc2ccc([N+](=O)[O-])cc2)CC1	-20%	-11%[0.0925 µM]	-8%	u	89µM*	19%
Cc1[nH]c2ccccc2c1C(c1ccncc1)N1CCCCC1 (stereo not given)	-16%	35µM*	4%	u	8%	5%
S=C(c1ccc(-c2cc(Cl)ccc2Cl)o1)N1CCCCC1	u	u	-3%	28µM*	16µM*	u
COc1cc(/C=N/N2CCN(C3c4ccccc4-c4ccccc43)CC2)ccc1O	56µM*	u	-1%	35µM*	10%	21%
COc1ccc(CCNCC(=O)Nc2ccc(OC(F)(F)F)cc2)cc1OC	20µM*	32µM*	-4%	u	-11%	u
CCOc1ccc(C(=O)NCCn2cc(SCC(=O)NCCc3ccc(OC)c(OC)c3)c3ccccc32)cc1	-20%	-5%[59 µM]	x	u	x	5%
NC(=O)c1ccc(NC(=O)C2CCN(S(=O)(=O)Cc3ccccc3)CC2)cc1	-4%	u	x	0%	x	20%
